Measurements published in PubChem BioAssay (EPA / NIEHS).
Active and inactive are the calls of the source. Rule for the calls: active = hit-call score of the fitted dose curve at least 0.9, where 1 is the maximum; inactive = score below 0.9.

How the values were obtained:
[1] = ATG_E_Box_CIS: Attagene CIS-FACTORIAL HepG2 Assay for human Enhancer Box (E-box) (AID 2282936); conditions: HepG2 E-box cis-reporter transcription, actives raise or lower the signal
How it was run: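 E-box-driven reporter transcripts measured in transiently transfected HepG2 after 24 h exposure: RNA reverse-transcribed, PCR-amplified, fluorescently labelled, digested and resolved by capillary electrophoresis. Gain or loss relative to DMSO.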

[2] = ATG_M_61_CIS: Attagene CIS-FACTORIAL HepG2 Assay for M61 Transcription Factor (Internal Marker) (AID 2282937); conditions: HepG2 Attagene CIS-FACTORIAL M61 internal marker reporter; actives raise or lower the signal
How it was run: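 Endogenous transcription factor activity in HepG2 is read through transiently transfected cis-element reporter units. After 24 h dosing, RNA undergoes reverse transcription, PCR and primer extension with 6-FAM before capillary electrophoresis; DMSO-referenced bidirectional fit.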

[3] = ATG_EGR_CIS: Attagene CIS-FACTORIAL HepG2 Assay for human Early Growth Response 1 (EGR1) (AID 2282938); conditions: HepG2 Attagene CIS-FACTORIAL EGR reporter mRNA; actives raise or lower the signal
How it was run: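 Activity is taken as induction or loss of reporter mRNA versus DMSO, fitted bidirectionally. Transcripts from cis-regulated reporter units in transiently transfected HepG2 were measured after 24 h by RT-PCR with capillary electrophoresis.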

[4] = ATG_Ets_CIS: Attagene CIS-FACTORIAL HepG2 Assay for human Erythroblast Transformation Specific (ETS) (AID 2282941); conditions: HepG2 ETS cis-reporter transcription, actives raise or lower the signal
How it was run: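 Cis-regulated reporter mRNA induction in HepG2 (transient transfection), 24 h exposure, RT-PCR plus capillary electrophoresis detection; DMSO serves as negative control and baseline.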

[5] = molecular target: Hepatocyte nuclear factor 3-beta (Homo sapiens) (UniProt Q9Y261); assay: ATG_FoxA2_CIS: Attagene CIS-FACTORIAL HepG2 Assay for human Forkhead box A2 (FOXA2) (AID 2282942); conditions: HepG2 cis-reporter transcription factor activity, 24 h; actives raise or lower the signal
How it was run: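 Reporter transcript induction is measured by fluorescence after capillary electrophoresis of RT-PCR products from HepG2 cells exposed 24 h. Cis-regulated reporter units report endogenous factor activity; curves fitted both directions against DMSO.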

[6] = ATG_FoxO_CIS: Attagene CIS-FACTORIAL HepG2 Assay for human Forkhead box O (FoxO) (AID 2282943); conditions: HepG2 Attagene cis-reporter, FoxO element, mRNA; actives raise or lower the signal
How it was run: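 HepG2, transient MRTU transfection (cis element, endogenous TFs). Dose 24 h. TriZol RNA → oligo(dT) RT → PCR → 6-FAM primer extension → HpaI cut → CE. Gain/loss vs DMSO.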

[7] = ATG_GATA_CIS: Attagene CIS-FACTORIAL HepG2 Assay for human GATA Binding Protein (AID 2282944); conditions: HepG2 GATA cis-element reporter, Attagene multiplex mRNA; actives raise or lower the signal
How it was run: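 Transient MRTU transfection, HepG2, 24 h compound exposure. Total RNA → oligo(dT) RT → PCR → 6-FAM primer extension → HpaI cut → CE. Bidirectional fit vs DMSO.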

[8] = ATG_GLI_CIS: Attagene CIS-FACTORIAL HepG2 Assay for human Zinc Finger Protein GLI1 (AID 2282945); conditions: HepG2, Attagene cis-factorial reporter mRNA, GLI element; actives raise or lower the signal
How it was run: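 Bidirectional curve fits relative to DMSO, using reporter mRNA levels from RT-PCR plus capillary electrophoresis. Cells were HepG2 transiently carrying cis-regulated reporter constructs, harvested 24 h after dosing.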

[9] = ATG_GRE_CIS: Attagene CIS-FACTORIAL HepG2 Assay for human Glucocorticoid Response Elements (GRE) (AID 2282947); conditions: HepG2 GRE cis-reporter, Attagene multiplex mRNA; actives raise or lower the signal
How it was run: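 Reporter transcripts read by RT-PCR with capillary electrophoresis fluorescence after a 24 h chemical exposure of HepG2 cells transiently transfected with multiple cis-element reporter units. Gain or loss fitted against DMSO.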

[10] = ATG_ISRE_CIS: Attagene CIS-FACTORIAL HepG2 Assay for human Interferon Regulatory Factor 1 (IRF1) binding to an Interferon-Stimulated Response Element (ISRE) (AID 2282948); conditions: HepG2 ISRE cis-reporter (Attagene), mRNA transcription readout; actives raise or lower the signal
How it was run: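 Multiplexed mRNA reporter readout in human liver HepG2 cells: cis-element-driven reporters transfected, compound added for 24 h, transcripts amplified, fluorescently labelled and sized by capillary electrophoresis; curve fitting bidirectional against DMSO.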

[11] = ATG_M_32_CIS: Attagene CIS-FACTORIAL HepG2 Assay for M32 Transcription Factor (Internal Marker) (AID 2282949); conditions: HepG2 Attagene cis-factorial M32 reporter, mRNA; actives raise or lower the signal;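 note: background control marker of the multiplexed CIS panel rather than a real target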
How it was run: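 HepG2 transfectants (cis-regulated reporter transcription units) dosed 24 h. Reporter mRNA by RT-PCR plus CE, analysed as gain or loss relative to DMSO.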

[12] = ATG_M_06_CIS: Attagene CIS-FACTORIAL HepG2 Assay for M06 Transcription Factor (Internal Marker) (AID 2282950); conditions: HepG2 Attagene CIS-FACTORIAL M06 internal marker reporter; actives raise or lower the signal
How it was run: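 Read-out is fluorescence of labelled reporter cDNA fragments resolved by capillary electrophoresis after RT-PCR. Cells: HepG2 carrying transfected cis-promoter reporter units, treated 24 h. Gain or loss of signal fitted relative to DMSO.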

[13] = molecular target: Hepatocyte nuclear factor 6 (Homo sapiens) (UniProt Q9UBC0); assay: ATG_HNF6_CIS: Attagene CIS-FACTORIAL HepG2 Assay for human Hepatocyte Nuclear Factor 6 (HNF6) (AID 2282952); conditions: HepG2 Attagene cis-factorial HNF6 reporter transcription; actives raise or lower the signal
How it was run: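 Twenty-four-hour chemical treatment of reporter-transfected HepG2 cells precedes RNA isolation, DNase-treated reverse transcription and PCR of reporter sequences. Labelled fragments are sized by capillary electrophoresis and fitted bidirectionally versus DMSO.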

[14] = molecular target: Heat shock factor protein 1 (Homo sapiens) (UniProt Q00613); assay: ATG_HSE_CIS: Attagene CIS-FACTORIAL HepG2 Assay for human Heat Shock Transcription Factor 1 (HSE) (AID 2282953); conditions: HepG2 HSE cis-reporter, Attagene RNA transcription; actives raise or lower the signal
How it was run: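 HepG2, transient MRTU transfection, cis-promoter reporters (endogenous TF activity). 24 h compound. RNA → oligo(dT) RT → PCR → 6-FAM primer extension → HpaI cut → CE. Bidirectional fit vs DMSO.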

[15] = ATG_MRE_CIS: Attagene CIS-FACTORIAL HepG2 Assay for human Metal Responsive Element (MRE) (AID 2282954); conditions: HepG2 MRE cis-reporter transcription, Attagene multiplex; actives raise or lower the signal
How it was run: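 Endogenous MRE-dependent transcription read as reporter mRNA in transiently transfected human HepG2 cells at 24 h. RNA reverse-transcribed, PCR-amplified, labelled and resolved by capillary electrophoresis; gain or loss relative to DMSO.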

[16] = ATG_PBREM_CIS: Attagene CIS-FACTORIAL HepG2 Assay for human Phenobarbital-responsive Enhancer Module (PBREM) (AID 2282955); conditions: HepG2 PBREM cis-reporter, Attagene multiplexed transcription; actives raise or lower the signal
How it was run: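 Cells were transfected with cis-element reporter units and treated for 24 h, after which RNA was extracted and reporter transcripts measured by RT-PCR and capillary electrophoresis.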

[17] = molecular target: Paired box protein Pax-6 (Homo sapiens) (UniProt P26367); assay: ATG_Pax6_CIS: Attagene CIS-FACTORIAL HepG2 Assay for human Paired Box 6 (PAX6) (AID 2282956); conditions: HepG2 CIS-FACTORIAL PAX6 reporter transcription, RNA readout; actives raise or lower the signal
How it was run: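 Fluorescent RT-PCR products separated by capillary electrophoresis report PAX6-linked promoter mRNA in HepG2 cells 24 h post-dose. Curves fitted bidirectionally, DMSO as negative control.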

[18] = molecular target: Hypoxia-inducible factor 1-alpha (Homo sapiens) (UniProt Q16665); assay: ATG_HIF1a_CIS: Attagene CIS-FACTORIAL HepG2 Assay for human Hypoxia Inducible Factor 1 (HIF1A) (AID 2282951); conditions: HepG2 Attagene cis-factorial HIF1a reporter transcription; actives raise or lower the signal
How it was run: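 Fluorescence intensity of capillary-separated, 6-FAM-labelled reporter amplicons gives mRNA induction in HepG2 cells carrying transfected cis-promoter reporter units; cells exposed 24 h, responses fitted up or down from DMSO.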

[19] = molecular target: Bile acid receptor (Homo sapiens) (UniProt Q96RI1); assay: ATG_IR1_CIS: Attagene CIS-FACTORIAL HepG2 Assay for human Nuclear Receptor Subfamily 1 Group H Member 4 (NR1H4), IR1 submotif (AID 2282946); conditions: IR1 reporter transcription, actives raise or lower the signal
How it was run: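 HepG2 cells transiently transfected with multiplexed cis-element reporter units read endogenous transcription factor activity. After 24 h compound exposure, reporter mRNA was quantified by RT-PCR, fluorescent labelling, HpaI digestion and capillary electrophoresis; bidirectional fitting versus DMSO baseline.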

Measured: AC50

Chain of Hypoxia-inducible factor 1-alpha (Homo sapiens) (Q16665 whole entry, looked up): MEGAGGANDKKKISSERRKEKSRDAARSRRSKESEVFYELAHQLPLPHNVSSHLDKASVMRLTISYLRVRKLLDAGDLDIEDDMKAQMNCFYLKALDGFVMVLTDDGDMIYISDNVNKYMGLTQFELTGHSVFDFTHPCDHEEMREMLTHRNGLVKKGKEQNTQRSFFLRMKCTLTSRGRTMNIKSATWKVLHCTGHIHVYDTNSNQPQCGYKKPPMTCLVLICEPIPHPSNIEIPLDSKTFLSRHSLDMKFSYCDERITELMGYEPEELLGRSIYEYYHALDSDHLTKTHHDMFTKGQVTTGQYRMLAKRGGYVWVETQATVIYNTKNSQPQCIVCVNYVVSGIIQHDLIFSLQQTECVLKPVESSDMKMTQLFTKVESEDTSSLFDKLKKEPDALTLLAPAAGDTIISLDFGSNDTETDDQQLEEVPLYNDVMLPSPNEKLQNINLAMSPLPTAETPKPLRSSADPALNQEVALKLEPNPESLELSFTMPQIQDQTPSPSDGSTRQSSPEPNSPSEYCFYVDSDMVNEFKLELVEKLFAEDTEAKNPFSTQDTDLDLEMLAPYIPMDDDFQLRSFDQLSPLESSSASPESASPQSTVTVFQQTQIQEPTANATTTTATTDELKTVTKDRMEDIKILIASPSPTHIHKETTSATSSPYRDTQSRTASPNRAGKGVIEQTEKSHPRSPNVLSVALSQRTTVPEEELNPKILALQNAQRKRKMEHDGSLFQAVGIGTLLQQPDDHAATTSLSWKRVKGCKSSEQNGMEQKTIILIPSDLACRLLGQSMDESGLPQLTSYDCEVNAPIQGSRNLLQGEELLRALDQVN
Chain of Hepatocyte nuclear factor 3-beta (Homo sapiens) (Q9Y261 whole entry, looked up): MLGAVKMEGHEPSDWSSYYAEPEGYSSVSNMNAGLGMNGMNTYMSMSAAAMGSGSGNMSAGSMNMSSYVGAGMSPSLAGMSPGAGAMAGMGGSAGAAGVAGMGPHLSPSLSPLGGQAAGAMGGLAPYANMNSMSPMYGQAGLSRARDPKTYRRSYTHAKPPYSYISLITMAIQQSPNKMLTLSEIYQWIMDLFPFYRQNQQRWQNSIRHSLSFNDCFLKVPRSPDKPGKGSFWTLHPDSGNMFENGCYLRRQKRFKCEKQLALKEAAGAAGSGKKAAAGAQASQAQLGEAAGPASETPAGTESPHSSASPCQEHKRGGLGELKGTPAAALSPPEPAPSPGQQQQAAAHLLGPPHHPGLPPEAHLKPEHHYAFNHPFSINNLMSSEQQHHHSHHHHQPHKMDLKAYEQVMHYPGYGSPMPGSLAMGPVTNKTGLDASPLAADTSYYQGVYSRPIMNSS
Chain of Hepatocyte nuclear factor 6 (Homo sapiens) (Q9UBC0 whole entry, looked up, the tested form may be a part): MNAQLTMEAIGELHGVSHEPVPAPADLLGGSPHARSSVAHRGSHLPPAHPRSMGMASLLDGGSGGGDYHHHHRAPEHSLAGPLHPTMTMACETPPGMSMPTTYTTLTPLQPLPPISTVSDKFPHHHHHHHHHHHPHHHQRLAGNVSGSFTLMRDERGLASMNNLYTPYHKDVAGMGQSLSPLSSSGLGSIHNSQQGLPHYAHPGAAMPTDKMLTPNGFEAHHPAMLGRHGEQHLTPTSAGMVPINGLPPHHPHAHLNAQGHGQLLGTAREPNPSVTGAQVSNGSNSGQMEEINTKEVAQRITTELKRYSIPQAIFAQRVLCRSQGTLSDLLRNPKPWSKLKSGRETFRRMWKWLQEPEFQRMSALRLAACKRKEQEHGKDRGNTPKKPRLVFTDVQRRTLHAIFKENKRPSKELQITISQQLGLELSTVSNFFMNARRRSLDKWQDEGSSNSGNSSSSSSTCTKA
Chain of Heat shock factor protein 1 (Homo sapiens) (Q00613 whole entry, looked up): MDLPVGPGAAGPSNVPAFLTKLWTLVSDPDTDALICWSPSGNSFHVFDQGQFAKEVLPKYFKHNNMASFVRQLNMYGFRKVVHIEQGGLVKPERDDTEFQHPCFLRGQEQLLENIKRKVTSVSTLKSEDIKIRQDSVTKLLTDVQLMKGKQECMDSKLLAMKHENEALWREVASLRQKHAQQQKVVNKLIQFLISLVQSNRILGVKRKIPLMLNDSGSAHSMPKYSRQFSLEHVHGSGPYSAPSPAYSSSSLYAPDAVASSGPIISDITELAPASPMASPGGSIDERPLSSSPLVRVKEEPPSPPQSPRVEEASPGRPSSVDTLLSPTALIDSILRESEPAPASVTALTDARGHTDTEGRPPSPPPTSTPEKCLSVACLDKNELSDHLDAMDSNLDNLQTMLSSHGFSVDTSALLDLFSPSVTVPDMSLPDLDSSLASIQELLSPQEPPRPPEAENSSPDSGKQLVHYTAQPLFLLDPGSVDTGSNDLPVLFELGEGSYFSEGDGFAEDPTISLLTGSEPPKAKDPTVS
Chain of Paired box protein Pax-6 (Homo sapiens) (P26367 whole entry, looked up): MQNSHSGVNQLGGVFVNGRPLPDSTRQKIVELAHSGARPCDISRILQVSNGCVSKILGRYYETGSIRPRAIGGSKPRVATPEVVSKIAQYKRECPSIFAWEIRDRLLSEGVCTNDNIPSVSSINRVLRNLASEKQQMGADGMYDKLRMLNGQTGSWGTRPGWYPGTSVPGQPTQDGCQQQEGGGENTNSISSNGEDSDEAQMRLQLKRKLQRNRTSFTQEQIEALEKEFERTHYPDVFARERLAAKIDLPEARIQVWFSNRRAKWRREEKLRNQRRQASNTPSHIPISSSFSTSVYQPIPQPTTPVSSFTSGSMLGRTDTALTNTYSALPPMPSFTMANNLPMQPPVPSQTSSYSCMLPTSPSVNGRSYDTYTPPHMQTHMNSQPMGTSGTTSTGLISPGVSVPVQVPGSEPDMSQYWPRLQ
Chain of Bile acid receptor (Homo sapiens) (Q96RI1 whole entry, looked up): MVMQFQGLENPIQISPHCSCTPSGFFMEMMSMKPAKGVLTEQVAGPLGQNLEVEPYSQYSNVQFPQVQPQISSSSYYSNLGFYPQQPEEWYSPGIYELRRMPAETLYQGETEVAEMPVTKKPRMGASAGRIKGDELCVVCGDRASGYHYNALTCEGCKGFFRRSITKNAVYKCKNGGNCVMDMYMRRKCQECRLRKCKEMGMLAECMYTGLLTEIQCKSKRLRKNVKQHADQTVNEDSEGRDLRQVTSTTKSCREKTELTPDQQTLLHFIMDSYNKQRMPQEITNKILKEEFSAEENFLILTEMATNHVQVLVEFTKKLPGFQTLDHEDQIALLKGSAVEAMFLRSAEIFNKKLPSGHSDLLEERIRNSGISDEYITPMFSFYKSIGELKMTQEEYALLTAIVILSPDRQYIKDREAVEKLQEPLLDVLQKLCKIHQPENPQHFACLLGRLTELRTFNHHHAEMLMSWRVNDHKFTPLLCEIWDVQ

CNC(=O)Oc1cccc2c1OC(C)(C)C2
not listed: [18] | [19]
inactive: all other assays above

Nc1cc(Cl)cc(C(=O)O)c1Cl
not listed: [6] | [9] | [19]
inactive: all other assays above

ClC1=C(Cl)C2(Cl)C3C(Cl)C=CC3C1(Cl)C2(Cl)Cl (stereo not drawn)
active: [3] 132 µM | [15] 127 µM | [17] 139 µM
not listed: [6] | [19]
inactive: all other assays above

Cn1cc(-c2ccccc2)c(=O)c(-c2cccc(C(F)(F)F)c2)c1
active: [1] 55 µM | [10] 61.1 µM
not listed: [6] | [19]
inactive: all other assays above

Cc1ccc([N+](=O)[O-])cc1
not listed: [18] | [19]
inactive: all other assays above

Clc1ccc(C(c2ccc(Cl)cc2)C(Cl)Cl)cc1
inactive: [1] | [2] | [5] | [7] | [9] | [11] | [12] | [13]
active: [3] 45.1 µM | [4] 53.8 µM | [8] 45.9 µM | [19] 21.2 µM | [10] 49.4 µM | [14] 51.7 µM | [15] 50.6 µM | [16] 56.8 µM | [17] 62.7 µM

Nc1ccc(Cc2ccc(N)cc2)cc1
not listed: [6] | [18]
inactive: all other assays above
